This is an account of results in PubChem BioAssay (Tox21).

Assay [1] in a line: A CellTox Green Cytotoxicity Assay to monitor cytotoxicity in HepG2 cells - 8 hour (AID 1224890). Further: nearly all actives have a fitted effect of over 45% in size. In outline:
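Nonlytic assay: viable cells exclude the dye, so fluorescence scales with cell death. HepG2 at 600 cells/well, compounds added after 5 h, signal read across 40 h.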

Assay [2] is described as follows: qHTS assay to identify small molecule antagonists of the estrogen receptor alpha (ER-alpha) signaling pathway using the BG1 cell line in the presence of 0.1 nM 17-beta-estradiol - cell viability counter screen (AID 1259241). Further: nearly all actives have a fitted effect of over 40% in size. In outline:
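VM7Luc4E2 cells (endogenous full-length ER-alpha, 4xERE-luciferase), cultured 5 days in charcoal-stripped serum, exposed to compounds with 0.1 nM 17beta-estradiol (final) for 22 hr at 37C. Viability read in same wells as live-cell protease fluorescence after 30 min.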

Assay [3] in a line: qHTS assay to identify small molecule antagonists of the androgen receptor (AR) signaling pathway using the MDA cell line in the presence of 0.5 nM R1881 - cell viability counter screen (AID 1259242). Further: nearly all actives have a fitted effect of over 45% in size. In outline:
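R1881 at 0.5 nM final stimulated MDA-kb2 cells during 16 hr compound treatment at 37C. Cytotoxicity read: CellTiter-Fluor fluorescence after 30 min.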

Assay [4] addresses Estrogen receptor (Homo sapiens) (UniProt P03372). Nature of the assay: qHTS assay to identify small molecule antagonists of the estrogen receptor alpha (ER-alpha) signaling pathway using the BG1 cell line in the presence of 0.1 nM 17-beta-estradiol (AID 1259244). Further: nearly all actives have a fitted effect of over 50% in size. In outline:
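VM7Luc4E2; 4xERE-luciferase; 0.1 nM E2 final; 22 h co-incubation, 37C; ONE-Glo luminescence after 30 min at room temperature.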

The nature of assay [5]: qHTS assay to identify small molecule HDAC inhibitors (AID 1259364). Further: potency means the concentration at half of the fitted maximal effect.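 Further: wild-type HCT-116 cells with endogenous class I/II HDAC activity; nearly all actives have a fitted effect of over 45% in size.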 On activity change, negative = inhibition: top concentration of the series differs between compounds. In outline:
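Relative class I and II HDAC activity is taken from the luminogenic signal in HCT-116 cells, with compound exposure 2 hr and reagent development 30 min at room temperature.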

Assay [6] in a line: qHTS assay to identify small molecule HDAC inhibitors - cell viability counter screen (AID 1259365). Further: series mostly up to about 92 µM; nearly all actives have a fitted effect of over 50% in size. The method in brief: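 Wild-type HCT-116 cells, 1,500/well, cultured overnight, then compound-treated 2 h at 37 C. Viability measured as ATP luminescence with CellTiter-Glo after 30 min at room temperature.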
Assay [7] can be described thus: qHTS assay to identify small molecule antagonists of the sonic hedgehog signaling (Shh) pathway - cell viability counter screen (AID 1259367). Further: nearly all actives have a fitted effect of over 55% in size. Further: potency means the concentration at half of the fitted maximal effect. In outline: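 NIH/3T3-derived Gli1-Luc reporter cells, 2,000/well, plated 4 hr before compound addition, then stimulated with conditioned medium for 24 hr at 37C. Viability measured in the same wells by CellTiter-Fluor fluorescence, reagent added at 23 hr for 1 hr.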

Assay [8] can be described thus: qHTS assay to identify small molecule phospholipidosis (PLD) inducers (AID 1259344; active means well fitted curve in the direction sought with a large enough effect; an effect the other way counts as inactive or inconclusive). The method in brief: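 HepG2 cells, 900/well, treated with compound plus LipidTOX Red for 24 h at 37 C; amiodarone positive and DMSO negative controls. Fixed with paraformaldehyde/Hoechst, then high-content imaging scored LipidTOX pit count and integrated intensity per well and per cell.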

Assay [9] is described as follows: qHTS assay to identify small molecule agonists of the sonic hedgehog signaling (Shh) pathway - cell viability counter screen (AID 1259366). Further: nearly all actives have a fitted effect of over 50% in size. Further: potency means the concentration at half of the fitted maximal effect. In outline:
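NIH/3T3-derived Gli1-Luc reporter cells, 2,000 per well, received compound after 4 h and were treated about 23 h at 37C. Viability measured in the same wells by CellTiter-Fluor fluorescence after 1 h.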

Where “and” joins values, the source holds several entries; their conditions need not be identical. Identical values can stand only once. Records with an inconclusive call do not appear. A structure can be active in one record and inactive in another. Calls of active or inactive are those of the source. Unless noted, the call rests on the fitted dose curve; in most records, active means well fitted curve in the direction sought with a large enough effect in the repeat runs; inconclusive means weak or mixed curves; inactive means no such curve, though single readings can be large; an effect the other way counts as inactive or inconclusive.
On the % scale 0 is the no-effect control and ±100 the full control effect.

Sequence of Estrogen receptor (Homo sapiens) (P03372 whole entry, looked up): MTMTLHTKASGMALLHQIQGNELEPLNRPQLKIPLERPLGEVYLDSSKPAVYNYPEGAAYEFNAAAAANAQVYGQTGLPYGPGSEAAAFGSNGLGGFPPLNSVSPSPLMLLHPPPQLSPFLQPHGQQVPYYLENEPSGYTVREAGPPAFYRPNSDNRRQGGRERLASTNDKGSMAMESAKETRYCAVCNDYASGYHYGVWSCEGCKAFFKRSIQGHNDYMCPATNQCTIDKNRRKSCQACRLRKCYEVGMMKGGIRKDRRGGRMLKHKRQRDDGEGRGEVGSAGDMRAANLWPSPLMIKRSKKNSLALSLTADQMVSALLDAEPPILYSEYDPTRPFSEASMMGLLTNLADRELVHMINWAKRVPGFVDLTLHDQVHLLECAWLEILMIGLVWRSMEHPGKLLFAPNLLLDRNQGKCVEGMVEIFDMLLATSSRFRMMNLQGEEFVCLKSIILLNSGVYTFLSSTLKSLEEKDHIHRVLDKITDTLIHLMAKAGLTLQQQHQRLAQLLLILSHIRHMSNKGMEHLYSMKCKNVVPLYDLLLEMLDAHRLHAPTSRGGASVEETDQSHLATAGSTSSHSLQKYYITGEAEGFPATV

In the case of `C=CC(=O)OCC(C)O` (stereo not given), the Potency result in [1], in [2], in assay [3], in assay [4], in [5] and in assay [6] was “inactive” in each case. For the same compound, the Potency result in assay [7] was “inactive”.
Take `c1ccc(CN2CCNCC2)cc1`: the Potency entry in assay [1], in assay [2], in [3], in [5], in assay [6] and in assay [9] was “inactive” in each case. The Potency result in [7] was “inactive”. The call in [8] was inactive.
With `CC1(C)[C@H](C=C(Cl)Cl)[C@@H]1C(=O)O[C@@H](C#N)c1cccc(Oc2ccccc2)c1`, the Potency entry in assay [1], in assay [2], in assay [3], in assay [4], in assay [5] and in [6] was “inactive” throughout. The Potency entry in assay [9] and in assay [7] was “inactive” in each case.
Take `CCCCCCC#N`: the Potency result in assay [1], in [2], in assay [3], in assay [4], in assay [5] and in assay [6] was “inactive” in each case. Moreover, the Potency entry in assay [9] and in [7] was “inactive” in each case.
Consider `O=C1c2ccccc2C(=O)C1C(=O)C(c1ccccc1)c1ccccc1`, for which the Potency result in assay [1], in assay [2], in assay [3], in assay [5], in assay [6] and in assay [9] was “inactive” in each case. Also, the Potency result in [7] was “inactive”. Also, the outcome in assay [8] was inactive.
For the compound `O=[N+]([O-])c1cc(C(F)(F)F)cc([N+](=O)[O-])c1Cl`, the Potency entry in assay [1], in assay [2], in assay [3], in assay [4], in assay [5] and in assay [6] was “inactive” in each case. Besides, the Potency in [9] is 30.8 µM (active); in assay [7], 24.4 µM (active).
Consider `CCCN(CC1CC1)c1c([N+](=O)[O-])cc(C(F)(F)F)cc1[N+](=O)[O-]`, for which the Potency entry in assay [1], in [2], in assay [3], in assay [4], in assay [5] and in assay [6] was “inactive” in each case. For the same compound, the Potency entry in assay [9] and in [7] was “inactive” throughout.
`C=CCCl`: the Potency entry in [1], in assay [2], in assay [3], in assay [4], in assay [5] and in assay [6] was “inactive” each time. Further, the Potency result in [9] and in assay [7] was “inactive” each time.
In the case of `CC(C)N(C(=O)COc1nnc(C(F)(F)F)s1)c1ccc(F)cc1`, the Potency entry in assay [1], in [2], in assay [3], in assay [4], in assay [5] and in assay [6] was “inactive” in each case. The Potency result in assay [7] is “inactive”.
For the compound `CCOP(=S)(OCC)Oc1cc(Cl)c(Br)cc1Cl`, the Potency entry in assay [1], in assay [2], in assay [3], in assay [4], in [5] and in assay [6] was “inactive” throughout. Also, the Potency entry in assay [9] and in [7] was “inactive” throughout.
For the compound `CO[C@@H]1[C@H](OC(=O)NC(=O)CCl)CC[C@]2(CO2)[C@H]1[C@@]1(C)O[C@@H]1CC=C(C)C`, the cytotoxicity increase in assay [1] was -1.9% [at 15.8 µM] (inactive). Also, the activity change, negative = cytotoxicity in [2] was -6.95% [at 19 µM] (inactive); in [6] it was 12.9% [at 19 µM] (inactive). Also, the results for the viability change, negative = cytotoxic in assay [3] and in assay [7] were -0.0338% [at 19 µM] (inactive) and -7.4% [at 19 µM] (inactive), respectively. The activity change, negative = inhibition was -0.212% [at 19 µM] (inactive) in assay [4] and -1.01% [at 19 µM] (inactive) in [5].
`COC(N)=O`: the Potency result in assay [1], in assay [2], in assay [3], in assay [4], in assay [5] and in [6] was “inactive” each time. Also, in assay [7], the Potency entry is “inactive”.
Regarding `CCC(COC(=O)c1cc(OC)c(OC)c(OC)c1)(c1ccccc1)N(C)C` (stereo not given), the Potency entry in assay [1], in assay [2], in assay [3], in assay [5], in assay [6] and in assay [9] was “inactive” each time. Moreover, the compound was classed as inactive in assay [8].
For the compound `CCC(Cl)CCl` (stereo not given), the Potency entry in [1], in assay [2], in assay [3], in assay [4], in [5] and in assay [6] was “inactive” in each case. Moreover, the Potency result in [9] and in assay [7] was “inactive” in each case.
With `COc1c(C(C)(C)C)cc([N+](=O)[O-])c(C)c1[N+](=O)[O-]`, the Potency entry in assay [1], in assay [2], in assay [3], in [4], in assay [5] and in [6] was “inactive” in each case. Further, the Potency entry in [9] and in [7] was “inactive” each time.
Regarding `CCCN(CCCl)c1c([N+](=O)[O-])cc(C(F)(F)F)cc1[N+](=O)[O-]`, the Potency entry in [1], in assay [2], in assay [3], in [4], in assay [5] and in assay [6] was “inactive” in each case. Besides, the Potency entry in [7] was “inactive”.
`O=C=Nc1ccc(Cl)cc1`: the Potency entry in assay [1], in [2], in assay [3], in assay [4] and in assay [6] was “inactive” in each case.
Turning to `CC(O)(CS(=O)(=O)c1ccc(F)cc1)C(=O)Nc1ccc(C#N)c(C(F)(F)F)c1` (stereo not given), the Potency result in assay [1], in assay [2], in assay [3], in [5], in [6] and in [9] was “inactive” in each case. For the same compound, in assay [7], the Potency result is “inactive”. In addition, the compound was called inactive in [8].
Take `CCBr`: the Potency result in assay [1], in [2], in assay [3], in assay [4], in assay [5] and in assay [6] was “inactive” each time. The Potency result in assay [9] and in assay [7] was “inactive” in each case.
As to `Clc1cc(Cl)c(Cl)c(Cl)c1`, the Potency result in [1], in assay [2], in assay [3], in assay [4], in assay [5] and in assay [6] was “inactive” each time. Further, the Potency entry in assay [9] and in assay [7] was “inactive” in each case.
Turning to `CCCCOC(=O)c1ccccc1C(=O)OCc1ccccc1`, the Potency result in assay [1], in assay [2], in assay [3], in assay [6] and in assay [9] was “inactive” in each case. Further, the Potency result in assay [5] is “inactive and 17.2 µM (active)”; in [7], “inactive and 48.6 µM (active)”.
For the compound `O=S(=O)(O)C(F)(F)C(F)(F)C(F)(F)C(F)(F)F`, the Potency result in assay [1], in assay [2], in [3], in assay [5], in assay [6] and in assay [9] was “inactive” each time.
Take `Cc1ccccc1CCl`: the Potency result in assay [1], in assay [2], in assay [3], in [5] and in assay [6] was “inactive” throughout.
Consider `Clc1cc(C(Cl)(Cl)Cl)cnc1Cl`, for which the Potency result in assay [1], in assay [2], in assay [4], in [5], in assay [6] and in assay [9] was “inactive” throughout. Moreover, the Potency entry in [7] was “inactive”.
For `CN1C[C@H](CNC(=O)OCc2ccccc2)C[C@@H]2c3cccc4c3c(cn4C)C[C@H]21`, the Potency result in assay [1], in assay [2], in assay [4], in [5], in [6] and in assay [7] was “inactive” throughout.
Regarding `NCC(CC(=O)O)c1ccc(Cl)cc1` (stereo not given), the cytotoxicity increase in assay [1] is -2.04% [at 0.29 µM] (inactive). The values for the activity change, negative = cytotoxicity in assay [2] and in assay [6] were 0.211% [at 0.349 µM] (inactive) and -1.28% [at 0.349 µM] (inactive), respectively. For the same compound, the viability change, negative = cytotoxic in assay [3] was 0.181% [at 0.349 µM] (inactive); in [7] it was 1.24% [at 0.349 µM] (inactive). Also, the compound was classed as inactive in [8]. Also, the activity change, negative = inhibition in [5] was 13.2% [at 0.349 µM] (inactive).
Regarding `CCOP(=O)(OCC)Oc1ccc([N+](=O)[O-])cc1`, the Potency entry in [1], in assay [2], in [3], in assay [5] and in assay [6] was “inactive” in each case.
Take `O=C(O)c1ccccc1C(=O)Nc1cccc2ccccc12`: the Potency result in [1], in assay [2], in [3], in [5], in [6] and in [9] was “inactive” in each case. Also, the Potency result in [7] was “inactive”.
Regarding `O=C(O)C1(c2ccc3c(c2)OC[C@H](Cc2ccc(-c4ccccc4)cc2)[C@H]3O)CCCC1`, the Potency entry in [1], in assay [2], in assay [3], in [5], in [6] and in assay [7] was “inactive” in each case.
As for `ClCCCCBr`, the Potency entry in [1], in assay [2], in assay [3], in assay [5], in assay [6] and in [7] was “inactive” throughout.
As to `CC/C(=N\OC/C=C/Cl)C1=C(O)CC(C2CCOCC2)CC1=O` (stereo not given), the Potency result in assay [1], in assay [2], in assay [3], in [5], in [6] and in assay [9] was “inactive” throughout. Besides, in assay [7], the Potency entry was “inactive”.
